Test [1] concerns Vero E6 infected with SARS-CoV-2. Description: morphology score (similarity to uninfected cells); higher = more like uninfected cells. As to conditions: 24 h.
Test [2] shares this test system. Description: SARS-CoV-2 infection rate relative to infected DMSO; higher = more infection, active = 60 or less. Conditions: 24 h.
The test system is the same in test [3]. Put plainly: inhibition of SARS-CoV-2 cytopathic effect; higher = more antiviral protection, active = above 15. Conditions: 48 h.

The structures appear in SMILES notation.

With `N[C@@H](CSS(=O)(=O)O)C(=O)O` [S-sulfo-L-cysteine] (10 µM), in test [1], the morphology score was 0.254. Moreover, the SARS-CoV-2 infection rate in test [2] is 90% (inactive).

Turning to `C[N+]1([O-])[C@@H]2CC[C@H]1C[C@@H](OC(=O)C(CO)c1ccccc1)C2` (some centres undefined) [atropine-oxide] (10 µM), in test [1], the morphology score was found to be 0.0224. The SARS-CoV-2 infection rate in test [2] is 106% (inactive).

On to `CCO[C@@H]1OC(=O)C[C@@H]1NC(=O)[C@@H]1CCCN1C(=O)[C@@H](NC(=O)c1ccc(N)c(Cl)c1)C(C)(C)C` (10 µM), for which, in test [1], the morphology score turned out to be 0.0386. In test [2], the SARS-CoV-2 infection rate was 116% (inactive).

Turning to `CN(C)/N=N/c1[nH]cnc1C(N)=O` [dacarbazine] (10 µM), the morphology score in test [1] worked out at 0.135. Besides, the SARS-CoV-2 infection rate in test [2] is 87% (inactive).

The compound `CC(=O)N[C@H]1[C@H]([C@H](O)[C@H](O)CO)OC(C(=O)O)=C[C@@H]1NC(=N)N` [zanamivir] (10 µM) gave a morphology score in test [1] of 0.113. The SARS-CoV-2 infection rate in test [2] is 108% (inactive).

`CCCC(=O)N1CCCN(c2nc(N)c3cc(OC)c(OC)cc3n2)CC1` [bunazosin] (10 µM): in test [1], the morphology score was 0.0754. Further, in test [2], the SARS-CoV-2 infection rate was 108% (inactive).

Take `C[C@H](Oc1ccc(S(C)(=O)=O)cc1C(=O)N1CCN(c2ncc(C(F)(F)F)cc2F)CC1)C(F)(F)F` [bitopertin] (10 µM): the morphology score in test [1] came to 0.119. Also, the SARS-CoV-2 infection rate in test [2] is 108% (inactive).

Compound `C/C(O)=C(\C#N)C(=O)Nc1ccc(C(F)(F)F)cc1` [teriflunomide] (10 µM) had a morphology score in test [1] of 0.0341. Besides, the SARS-CoV-2 infection rate in test [2] was 108% (inactive).

Consider `Oc1ccc2c3c1O[C@H]1[C@@H](O)CC[C@@]4(O)[C@@H](C2)N(CC2CCC2)CC[C@]314` [nalbuphine] (10 µM), for which, in test [1], the morphology score is -0.0532. In addition, the SARS-CoV-2 infection rate in test [2] was 114% (inactive).

The compound `CC(C)NCC(O)COc1cccc2[nH]ccc12` (centres undefined) [pindolol] (10 µM) registered a morphology score in test [1] of 0.0938. For the same compound, in test [2], the SARS-CoV-2 infection rate is 104% (inactive).

`C[C@H](NC(=O)CNC(=O)c1cccc(Cl)c1)c1ccccc1` (10 µM) displayed a morphology score in test [1] of 0.0656. Further, the SARS-CoV-2 infection rate in test [2] was 102% (inactive).

For the compound `CCC(=O)O[C@]1(C(=O)CCl)[C@@H](C)C[C@H]2[C@@H]3C[C@H](F)C4=CC(=O)C=C[C@]4(C)[C@@]3(F)[C@@H](O)C[C@@]21C` [halobetasol-propionate] (10 µM), the morphology score in test [1] stood at 0.0989. Further, in test [2], the SARS-CoV-2 infection rate is 106% (inactive).

Compound `CC1(C)CCC(C)(C)c2cc(NC(=O)c3ccc(C(=O)O)cc3)ccc21` [tamibarotene] (10 µM) registered a morphology score in test [1] of 0.135. In test [2], the SARS-CoV-2 infection rate was 108% (inactive).

`N=C(N)NC(=O)c1cnccn1` [pyrazinoylguanidine] (10 µM) displayed a morphology score in test [1] of 0.0685. In addition, the SARS-CoV-2 infection rate in test [2] was 108% (inactive).

For the compound `Cc1[nH]c(/C=C2\C(=O)Nc3ccc(S(=O)(=O)N(C)c4cccc(Cl)c4)cc32)c(C)c1C(=O)N1CCN(C)CC1` (10 µM), the morphology score in test [1] came to 0.493. For the same compound, in test [2], the SARS-CoV-2 infection rate is 104% (inactive).

For the compound `CCc1[nH]c(=O)[nH]c1C(=O)c1ccncc1` [piroximone] (10 µM), in test [1], the morphology score was 0.142. Moreover, the SARS-CoV-2 infection rate in test [2] is 100% (inactive).

In turn, `NC[C@@H](O)CC(=O)O` [aminohydroxybutyric-acid] (10 µM) came in with a morphology score in test [1] of 0.226. The SARS-CoV-2 infection rate in test [2] is 92% (inactive).

Turning to `CC(C)[C@H]1c2ccc(F)cc2CC[C@@]1(CCN(C)CCCc1nc2ccccc2[nH]1)OC(=O)C1CC1` (0.833333 µM), the morphology score in test [1] came out at 0.0422. Further, the SARS-CoV-2 infection rate in test [2] is 98% (inactive).

`CNC(=O)CN1CCC(Oc2cc3c(Nc4cccc(Cl)c4F)ncnc3cc2OC)CC1`: the “inhibition of SARS-CoV-2 cytopathic effect” value (from here on “inhibition”) in test [3] (1 nM) is -0.01% (inactive); in test [3] (8.33 nM), 0.66% (inactive); in test [3] (100 nM), -6.91% (inactive); in test [3] (833.33 nM) it was -7.8% (inactive); in test [3] (10000 nM), -13.6% (inactive).

For `CC(C)C[C@@H](NC(=O)[C@H](C)NC(=O)CNC(=O)[C@@H](NC=O)C(C)C)C(=O)N[C@@H](C)C(=O)N[C@@H](C(=O)N[C@H](C(=O)N[C@@H](C(=O)N[C@@H](Cc1c[nH]c2ccccc12)C(=O)N[C@H](CC(C)C)C(=O)N[C@@H](Cc1c[nH]c2ccccc12)C(=O)N[C@H](CC(C)C)C(=O)N[C@@H](Cc1c[nH]c2ccccc12)C(=O)N[C@H](CC(C)C)C(=O)N[C@@H](Cc1c[nH]c2ccccc12)C(=O)NCCO)C(C)C)C(C)C)C(C)C` [gramicidin], the “inhibition” value was 0.05% (inactive) in test [3] (1 nM); 0.15% (inactive) in test [3] (8.33 nM); 0.36% (inactive) in test [3] (100 nM); -1.18% (inactive) in test [3] (833.33 nM); 2.22% (inactive) in test [3] (10000 nM).

Take `NCCCC[C@H](NC(=O)[C@@H]1CCCN1C(=O)[C@@H]1CSSC[C@H](NC(=O)CNC(=O)CNC(=O)CN)C(=O)N[C@@H](Cc2ccc(O)cc2)C(=O)N[C@@H](Cc2ccccc2)C(=O)N[C@@H](CCC(N)=O)C(=O)N[C@@H](CC(N)=O)C(=O)N1)C(=O)NCC(N)=O` [terlipressin]: the “inhibition” value was 2.67% (inactive) in test [3] (1 nM); 0.07% (inactive) in test [3] (8.33 nM); 0.5% (inactive) in test [3] (100 nM); -0.07% (inactive) in test [3] (833.33 nM); 0.72% (inactive) in test [3] (10000 nM).

For `CN(Cc1ccc(C(C)(C)C)cc1)Cc1cccc2ccccc12` [butenafine], the “inhibition” value in test [3] (1 nM) was 0.43% (inactive); in test [3] (8.33 nM), 3.81% (inactive); in test [3] (100 nM), 0.84% (inactive); in test [3] (833.33 nM), 2.62% (inactive); in test [3] (10000 nM), 4.56% (inactive).

For `Nc1sc2c(c1C(=O)c1ccc(Cl)cc1)CCCC2`, the “inhibition” value in test [3] (1 nM) was -0.5% (inactive); in test [3] (8.33 nM), 3.31% (inactive); in test [3] (100 nM) it was 0.38% (inactive).

The record behind these values is the supplement of paper PMC13380429.
